# Data: PubChem BioAssay AID743343 (Broad Institute, 2014)
# Entries with a potency or affinity are not part of this list. Active and inactive are the calls of the source. How the calls were made is not given here.
# Test system: Drosophila melanogaster bursicon receptor LGR2 (rickets)
# Experiment: LGR2 antagonists, dose response, cell-based, HEK293, CRE-luciferase reporter, cherry pick, set 2 (AID 743343)
# Conditions: bursicon-induced cAMP antagonist; series mostly up to 35 µM
row,SMILES,outcome
1,OC[C@H]1[C@@H](c2ccc(-c3ccc(F)cc3)cc2)[C@@H]2CN(Cc3ccccn3)CCCCN12,inactive
2,C[C@H](CO)N1C[C@H](C)[C@@H](CN(C)C(=O)Nc2ccc3c(c2)OCO3)Oc2c(cccc2N(C)C)C1=O,inactive
3,C[C@H](CO)N1C[C@H](C)[C@H](CN(C)Cc2ccccc2)Oc2c(NS(=O)(=O)c3cn(C)cn3)cccc2C1=O,inactive
4,CC(C)N(C(=O)Nc1ccc2nsnc2c1)C(C)C,inactive
5,CC(C)(C)c1nc2ccc(Cl)cn2c1CC1CCCCC1,inactive
6,COc1ccccc1CN(C)C[C@@H]1OCc2cnnn2CCCC(=O)N([C@H](C)CO)C[C@H]1C,inactive
7,C[C@@H]1CN([C@H](C)CO)C(=O)c2cc(C#CCN(C)C)cnc2O[C@@H]1CN(C)C(=O)CN1CCOCC1,inactive
8,CC(=O)c1c(C)[nH]c(C(=O)CN2C(=O)NC(C)(c3ccc(C)cc3)C2=O)c1C (stereo not drawn),inactive
9,C[C@@H]1CN([C@H](C)CO)C(=O)CCCn2nncc2CO[C@H]1CN(C)C(=O)Nc1cccc2ccccc12,inactive
10,O=C(c1ccc(F)cc1)N1CC(=O)N2[C@@H](CO)[C@@H](c3ccc(C#CC4CCCC4)cc3)[C@@H]2C1,inactive
11,CC(=O)N1CCc2cc(S(=O)(=O)C(C)CC(=O)NCc3ccco3)ccc21 (stereo not drawn),inactive
12,CCOC(=O)C1=CCN(S(=O)(=O)c2ccccc2C)C1c1cccc(C)c1 (stereo not drawn),inactive
13,Cn1c(=O)c2cc(NC(=O)NCc3ccccc3)ccc2n1C/C=C/c1ccccc1,inactive
14,Cc1cc(Cl)ccc1OCCCC(=O)Nc1cc(S(=O)(=O)N2CCOCC2)ccc1N1CCOCC1,inactive
15,O=C(Nc1cc(S(=O)(=O)Nc2ccccc2Cl)ccc1O)c1ccc(F)cc1F,inactive
16,CCCCC(=O)N(C)c1c(C)nc2ccc(C(=O)N3CCCCC3)cn12,inactive
17,CC1CCN(C(=O)c2ccc(S(=O)(=O)Cc3cc(F)ccc3F)c([N+](=O)[O-])c2)CC1,inactive
18,Cc1ccc(NC(=O)c2ncn(CC(=O)NCc3ccc4[nH]ccc4c3)n2)cc1C,inactive
19,CCC(=O)N(C)C[C@H]1Oc2cc(C#CCC(C)C)ccc2S(=O)(=O)N([C@H](C)CO)C[C@@H]1C,inactive

row,SMILES,outcome
1,CCN(C(=O)COC(=O)C12CC3CC(CC(O)(C3)C1)C2)c1c(N)n(Cc2ccccc2)c(=O)[nH]c1=O,inactive
2,O=C(CSc1ncnc2[nH]ncc12)Nc1nc(-c2ccc(F)c(F)c2)cs1,inactive
3,COc1ccc2c3c([nH]c2c1)[C@H](CO)N(C(C)=O)CC31CCN(C(=O)CN2CCOCC2)CC1,inactive
4,O=C(Cc1ccccc1Cl)Nc1cccnc1,inactive
5,O=C(C[C@H]1CC[C@H](NS(=O)(=O)c2cccc(F)c2)[C@@H](CO)O1)N1CCCCC1,inactive
6,Cc1ccc2nc(NC(=O)CCCC(=O)O)sc2c1,inactive
7,COc1cccc(C(=O)Nc2ccc3c(c2)OC[C@@H](C)N(CC2CC2)C[C@H](C)[C@H](OC)CN(C)C3=O)c1,inactive
8,Cn1nnnc1SCC(=O)N1CCN(C(=O)c2ccco2)CC1,inactive
9,COc1ccc(S(=O)(=O)N2CCOCC2)cc1NC(=O)COc1ccc(C)cc1,inactive
10,CC(=O)c1ccc(S(=O)(=O)N2CCC(NC(=O)Nc3cccc(F)c3)CC2)cc1,inactive
11,C[C@H](CO)N1C[C@H](C)[C@@H](CN(C)S(=O)(=O)c2cccs2)Oc2c(cccc2N(C)C)C1=O,inactive
12,COc1ccc(-c2noc(CCC(=O)N3CCN(c4ccc(Cl)cc4)CC3)n2)cc1,inactive
13,C[C@@H]1CN([C@H](C)CO)C(=O)c2c(c3ccccc3n2C)-c2ccccc2CO[C@H]1CN(C)S(=O)(=O)c1cn(C)cn1,inactive
14,C[C@@H]1CN([C@@H](C)CO)C(=O)c2cccc(NC(=O)Nc3ccc(C(F)(F)F)cc3)c2O[C@H]1CN(C)C(=O)Nc1cccc2ccccc12,inactive
15,COCC(=O)N[C@@H]1CC[C@@H](CC(=O)NCc2ccccc2OC)O[C@@H]1CO,inactive
16,COc1ccc(NC(=O)Nc2ccc3c(c2)CC(=O)N([C@@H](C)CO)C[C@@H](C)[C@H](CN(C)Cc2ccncc2)O3)cc1,inactive
17,N#C[C@@H]1[C@H](c2ccc(C#CC3CCCCC3)cc2)[C@@H](CO)N1C(=O)c1cccc(F)c1,inactive
18,CCCCOc1cc(NCc2ccccc2)c2ncn(C(C)C)c2c1,inactive
19,CCOC(=O)C(C)N1c2cccc3cccc(c23)S1(=O)=O (stereo not drawn),inactive
